# Screens from PubChem.
# TSHR ag – qHTS Assay for Agonists of the Thyroid Stimulating Hormone Receptor; Potency, µM (series often up to 57.1 µM), for inactives: top-dose activation, hits mostly activators; HEK293-CNG-TSHR cells (CNG channel as cAMP sensor), membrane potential dye, cAMP; AID 926, 2007; actives 0.48% (n = 73,000); active = well fitted activation curve with a large enough effect in the main read-out, with a control signal flat, not every such curve was filed as active; inconclusive = small, poorly fitted or top-dose-only effect, or a change in a side signal; inactive = no such curve, though single readings can be large or run the other way; % of control where 0% means no effect;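 note: the control signal comes from parental cells without the receptor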
#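 HEK 293 cells stably expressing TSHR and a modified CNG channel, with CNG-only parental cells as counterscreen, were preloaded 60 min at room temperature with membrane potential dye containing 100 uM RO 20-1724. Compound exposure was 30 min, and depolarization was read as fluorescence at 590 nm.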
# Hsp90 Hop PPI – qHTS Assay for Disrupters of an Hsp90 Co-Chaperone Interaction; Potency, µM (series often up to 57 µM), inactives show at the top dose activity change, negative = inhibition; AID 595, 2007; Hsp90 C-terminal peptide / TPR2A (Hop) interaction, human; AlphaScreen TPR2A-His6 binding biotin-Hsp90 C-terminal peptide; actives 0.44% (n = 71,000); active = well fitted curve in either direction with a large enough effect; inconclusive = small, poorly fitted or top-dose-only effect, or another doubt; note: % is set by controls: 0 for no effect and ±100 for the full control effect
# Pol III holo inh – qHTS Assay for Inhibitors of DNA Polymerase III Holoenzyme System | actives 0.25% (n = 71,000) | reconstituted DNA polymerase III holoenzyme replication, biochemical | AID 603, 2007 | Potency, µM (doses to about 57.1 µM), inactives show at the top dose activity change, negative = inhibition; note: % is set by controls: 0 for no effect and ±100 for the full control effect
#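 Reconstituted *E. coli* holoenzyme (0.35 nM Pol III, 1 nM beta, 154 nM SSB, 2 nM primase) was preincubated with compound for 15 min at RT. Synthesis on 1.4 nM ssM13Gori ran 35 min, then was stopped with PicoGreen/EDTA and read as dsDNA fluorescence.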
# HEK293 cAMP ctrl – qHTS Assay for Agonists of the Thyroid Stimulating Hormone Receptor: Activators of Intracellular cAMP Concentrations in Parental HEK 293; actives 2.5% (n = 73,000); Potency, µM (titrated, usually from 57.1 µM), inactives show at the top dose activation, actives largely listed as activators; parental HEK293 CNG cAMP sensor, membrane potential fluorescence; AID 938, 2007; note: % of control where 0% means no effect; nearly all actives have a fitted effect of over 55% in size
#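 Parental HEK 293 cells stably expressing a modified CNG channel (no TSHR) report cAMP rise as membrane depolarization. Membrane potential dye with 100 uM RO 20-1724 was loaded for 60 min at room temperature, then compound added for 30 min; fluorescence read at 590 nm.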
# Tau filament bind – qHTS Assay for Tau Filament Binding; recombinant tau filaments, thioflavin S fluorescence, 15 h; filaments grown with octadecylsulfate alongside compound; Potency, µM (titrated, usually from 57.1 µM), inactives show top-dose activity change, negative = inhibition; actives 2% (n = 71,000);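 note: % is set by controls: 0 for no effect and ±100 for the full control effect; actives lower thioflavin S fluorescence by blocking filaments or displacing dye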
# Target sequence (P10636 whole entry, looked up): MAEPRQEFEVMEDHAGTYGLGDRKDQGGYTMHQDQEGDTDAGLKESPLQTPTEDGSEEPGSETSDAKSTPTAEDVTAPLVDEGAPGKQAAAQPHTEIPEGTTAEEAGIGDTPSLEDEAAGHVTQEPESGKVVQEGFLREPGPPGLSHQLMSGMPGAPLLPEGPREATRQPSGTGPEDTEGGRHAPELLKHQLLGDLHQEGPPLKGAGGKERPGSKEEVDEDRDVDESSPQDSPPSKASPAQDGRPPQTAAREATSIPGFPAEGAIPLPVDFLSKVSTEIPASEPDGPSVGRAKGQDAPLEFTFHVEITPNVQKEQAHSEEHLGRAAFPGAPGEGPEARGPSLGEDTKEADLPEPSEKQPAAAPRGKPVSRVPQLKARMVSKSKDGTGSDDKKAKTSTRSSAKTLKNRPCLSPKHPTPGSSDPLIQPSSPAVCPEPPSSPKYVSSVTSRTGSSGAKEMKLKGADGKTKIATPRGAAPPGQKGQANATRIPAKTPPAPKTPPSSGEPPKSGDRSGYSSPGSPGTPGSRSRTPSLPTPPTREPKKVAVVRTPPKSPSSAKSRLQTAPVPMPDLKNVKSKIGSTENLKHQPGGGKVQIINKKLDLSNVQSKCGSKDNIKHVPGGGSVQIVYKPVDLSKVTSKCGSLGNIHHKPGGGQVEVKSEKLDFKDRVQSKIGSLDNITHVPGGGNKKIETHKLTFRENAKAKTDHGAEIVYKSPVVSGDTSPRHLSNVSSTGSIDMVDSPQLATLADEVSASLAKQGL
#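 Tau 2 uM in ThS buffer dispensed; compound added; 60 uM ODS added (finals 1 uM tau, 30 uM ODS); 15 h 37 C; fluor ex450/em510.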
# Numbers without * were called inactive; i = inactive; ? = inconclusive; · = not tested or not shown; ! = a repeat was not active; [ ] = another dose, or the depositor's remark. Compounds with a hit are over-represented: about 5.1% of the library has one in this group of screens. Unless noted, calls come from the whole dose curve; as a rule, active = well fitted curve in the direction sought with a large enough effect; inconclusive = small, poorly fitted or top-dose-only effect, or another doubt; inactive = no such curve, though single readings can be large; an effect the other way counts as inactive or inconclusive. Potency is the fitted concentration of half-maximal effect.
SMILES,TSHR ag,Hsp90 Hop PPI,Pol III holo inh,HEK293 cAMP ctrl,Tau filament bind
CO[C@@H]1COC(=O)CCC[C@@H](C)[C@H](OC)COC(=O)[C@H](Cc2ccccc2)NC(=O)C/C=C\[C@H]1C,2%[11.4 µM],·,·,20%[11.4 µM],·
CCOC(=O)C1=C(C)NC(C)=C(C(=O)OCC)C1c1ccc(OC)cc1,23%,16%,-10%,4%,-13%
CNNCc1ccc(C(=O)NC(C)C)cc1,-16%[25.6 µM],-3%[26 µM],-8%[25.6 µM],4%[25.6 µM],-10%[25.6 µM]
COc1ncc2nc(CCc3ccccc3)c(=O)n(Cc3cccs3)c2n1,?,9%,-6%,10µM*,-8%
CN(C)Cc1ccccc1-c1ccc2ncnc(N(C)Cc3ccco3)c2c1,?,-6%,-2%,?,-8%
Nc1nccc(Nc2ccc(S(N)(=O)=O)cc2)n1,-4%[11.4 µM],-1%[11 µM],-1%[11.4 µM],13%[11.4 µM],4%[11.4 µM]
Cc1c(Cl)ccc2c1NC(=O)[C@]21[C@@H]2C(=O)N(Cc3ccccc3)C(=O)[C@@H]2[C@@H]2CCCN21,-7%,-17%,-2%,-6%,25µM*
CNc1ccnc(-c2ccccc2C)n1,0%,3%,-7%,0%,-7%
COc1ccc(CNc2ccnc(-c3ccccc3OC)n2)c(OC)c1,·,-4%,-5%,27%,86%
Cc1nn2cc(-c3ccc(N)cc3)nc2s1,-7%,-12%,-10%,-7%,16µM*
COc1ccc(Oc2ccc(S(=O)(=O)N3CCCCC3)cc2S(=O)(=O)N2CCCCC2)cc1,?,0%,4%,?,36%
O=C1c2ccccc2C(=O)N1c1ccc(Cc2ccc(N3C(=O)c4ccccc4C3=O)cc2)cc1,3%[11.4 µM],2%[11 µM],-9%[11.4 µM],0%[11.4 µM],0%[11.4 µM]
FC(F)(F)c1ccccc1-c1ccc2ncnc(NC3CC3)c2c1,?,3%,-5%,32µM*,2%
CC1(C(=O)Nc2nccs2)Cc2ccccc2C(=O)O1 (stereo not drawn),·,-22%,-5%,17%,13µM*
O=C(O)[C@H]1O[C@H]1C(=O)O,-1%[11.4 µM],0%[11 µM],-8%[11.4 µM],18%[11.4 µM],7%[11.4 µM]
O=c1c(-c2cc(F)cc(F)c2)nc2cnc(N3CCNCC3)nc2n1CCc1ccccc1,?,5%,-6%,?,19%
CCOC(=O)c1cnc(-n2nc(C)cc2C)nc1NCCc1ccccc1,?,?,-6%,25µM*,240%
CN(C)Cc1ccccc1-c1nccc(N(C)Cc2ccco2)n1,?,-5%,-5%,32µM*,46%
COCC(=O)NCc1ccc2c(c1)cc(C)n2C,20%,-4%,2%,9%,22%
Cc1nc2ncnn2c(C)c1Cc1ccc(Cl)cc1F,25µM*,-8%,-12%,27%,32%
Cc1cc(C(=O)COc2cccc(-n3cnnn3)c2)c(C)n1-c1ccccc1,?,-5%,-5%,25µM*,11%
Cc1ccc(-c2nc3ncccn3c2Nc2ccc3c(c2)OCO3)o1,-37%,-15%,8%,-24%,13µM*
COc1cccc(Nc2ncc3nc(C)c(=O)n(C)c3n2)c1,-7%,-22%,-6%,20%,13µM*
COc1ccccc1NC(=O)C1(C)Cc2ccccc2C(=O)O1 (stereo not drawn),9%,?,-9%,12%,2%
Fc1ccccc1OCCSc1nnnn1-c1ccccc1,·,21%,-1%,30%,4%
SMILES,TSHR ag,Hsp90 Hop PPI,Pol III holo inh,HEK293 cAMP ctrl,Tau filament bind
O=C(c1cccc(F)c1)N1CCC2(CCN(Cc3ccccc3)CC2)CC1,4%,4%,-4%,12%,-2%
O=C(NCc1ccccn1)[C@H]1C[C@@H]1[C@H](NP(=O)(c1ccccc1)c1ccccc1)c1ccccc1,14%,-9%,5%,27%,-4%
O=C(NCc1nc2ccccc2[nH]1)c1ccco1,-7%,-1%,2%,5%,-4%
NC(=O)c1cc[n+](CC2=C(C(=O)[O-])N3C(=O)[C@@H](NC(=O)Cc4cccs4)[C@@H]3SC2)cc1,-6%[25.6 µM],0%[26 µM],-10%[25.6 µM],4%[25.6 µM],5%[25.6 µM]
CCOC(=O)c1cnn2c(C(F)(F)F)cc(-c3ccccc3)nc12,?,14%,-6%,?,13µM*
CCOc1ccc2nc(COC(=O)c3ccco3)c(C(C)=O)[n+]([O-])c2c1,·,-1%,-3%,9%,6%
CCCc1cc(=O)oc2cc3occ(C)c3cc12,?,2%,-6%,?,63%
Nc1nc2c(c(=O)[nH]1)CN(CCCN1CCOCC1)CN2,-1%[11.4 µM],-5%[11 µM],-6%[11.4 µM],3%[11.4 µM],-2%[11.4 µM]
O=C1C(C2=C(O)c3ccccc3C2=O)=Nc2ccccc21,-55%,?,-9%,-23%,6.3µM*
O=C(CSc1nnc2ccccn12)c1ccc(OC(F)F)cc1OC(F)F,2%,-9%,-10%,-12%,13µM*
Cc1ccc(O)c(-c2cc(-c3ccccc3C)[nH]n2)c1,1%,9%,4%,5%,25µM*
O=C(c1ccc(N2CN(C(=O)c3ccco3)c3nc4ccccc4nc32)cc1)N1CCOCC1,1.3µM*,?,-4%,-3%,22%
O=C(c1ccco1)N1CCN(S(=O)(=O)c2ccc(Oc3ccccc3)cc2)CC1,?,-2%,7%,20µM*,6%
O=C(CSc1nnc(COc2ccc(Cl)cc2)n1Cc1ccco1)c1ccccc1F,?,1%,4%,25µM*,12%
CO[C@@H]1COC(=O)CCC[C@@H](C)[C@H](OC)COC(=O)CCC[C@H]1C,-5%[11.4 µM],·,·,0%[11.4 µM],·
COc1ccccc1CNc1cc(-c2ccccc2C(F)(F)F)ncn1,?,-1%,1%,?,1%
On1onc2c3cc(-c4ccccc4)nc3ccc21,-39%,-28%,-8%,-28%,13µM*
CCn1c(CCCNC(=O)c2cccs2)nc2ccccc21,2%,0%,-6%,4%,-14%
CC1C=CCCOC1c1ccccc1 (stereo not drawn),-6%[11.4 µM],·,·,1%[11.4 µM],·
O=C(Nc1ccccc1)c1cccc(N2CCCC2=O)c1,?,0%,1%,16µM*,3%
CCCCCn1c(CN(C)Cc2ccccc2)nc2c1c(=O)n(C)c(=O)n2C,?,0%,-7%,20µM*,12%
CCN1C(=O)[C@H]2[C@@H]3[C@H](O)[C@H](O)CC(=O)[C@H]3CC[C@H]2C1=O,1%[11.4 µM],·,·,-4%[11.4 µM],·
c1ccc(-c2ccc(N3CCCC4(CCNCC4)C3)cc2)cc1,?,?,-5%,-53%,3.2µM*
CN1CC[C@H](CN2c3ccccc3Sc3ccccc32)C1,4%[11.4 µM],-1%[11 µM],-3%[11.4 µM],-13%[11.4 µM],4µM*
O=C(CN1CCN(S(=O)(=O)c2ccc(Br)cc2)CC1)Nc1ccccc1F,?,·,·,32µM*,·
C1CCCC1,-2%,-2%,-2%,7%,-1%
Oc1ccc(Cn2c(-c3ccc(O)cc3)nc3ccccc32)cc1,5%[11.4 µM],-6%[11 µM],-7%[11.4 µM],-1%[11.4 µM],6%[11.4 µM]
COc1ccc2oc(=O)c(C(=O)N3CCN(c4ccccc4C)CC3)cc2c1,16%,-1%,-4%,9%,16µM*
